Experiment in all cases: NCI-60 one-dose screen, 48 h (100 = growth as untreated, 0 = no growth, -100 = all killed)
Conditions in all cases: 10 µM unless noted

The test system of test [1] is HCT-15 colon.
Test [2] deals with HT29 colon.
Test [3] concerns SNB-75 CNS.
Test [4] concerns SNB-19 CNS.
For test [5], the system named is U251 CNS.
Test [6] relates to PC-3 prostate.
Test [7] relates to SK-MEL-5 melanoma.
Test [8] deals with UACC-62 melanoma.
The subject of test [9] is LOX IMVI melanoma.
Test [10] deals with SK-MEL-28 melanoma.

Compounds without any hit were thinned out: in the full panel of roughly 83,000, 20% have a hit.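 Testing used 96-well plates and a 48-hour single-concentration exposure. Example: -40 means 40% of the starting cells died.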 Unmarked numbers belong to inactive results. Active and inactive are the calls of the source. How the source made its calls: active means growth percent below 10; inactive means the rest.

`CC1(C)CC[C@]23CC[C@]4(C)[C@H](CC[C@@H]5[C@@]6(C)CCNCC(C)(C)[C@@H]6CC[C@]54C)[C@H]2[C@H]1OC3`: the growth in test [1] is 54.2%; in test [2] it was 18.6%; in test [3] it was 96.8%; in test [4], 103%; in test [5] it was 70%; in test [6], 65.8%. For the same compound, the growth in test [7] was 96.2%; in test [8], 94.4%; in test [9], 83.8%; in test [10], 99.9%.

In the case of `CC(C)n1c2ccc(Br)cc2c2c3c(c4c5ccccc5ccc4c21)C(=O)NC3=O`, the growth in test [1] was 83.7%; in test [2] it was 70.3%; in test [3] it was 103%; in test [4] it was 102%; in [5], 98%; in [6] it was 89.8%. The growth in test [7] is 90.7%; in [8] it was 101%; in test [9], 106%; in test [10], 96.5%.

Consider `Cc1ccc2c(c1)sc1nc(-c3c[nH]c4ccccc34)c(Nc3ccccc3)n12`, for which the growth was 105% in test [1]; 104% in test [2]; 89.8% in test [3]; 94.9% in test [4]; 106% in test [5]; 90.4% in test [6]. Also, the growth is 113% in test [7], 89.4% in test [8], 96.3% in [9] and 110% in test [10].

On to `c1ccc(-c2c(-c3ccccc3)[n+](Cc3ccc4ccccc4c3)cn2Cc2ccc3ccccc3c2)cc1`, for which the growth in test [1] was -93.3% (active); in test [2], -89.9% (active); in test [3] it was -67.6% (active); in test [4], -66.4% (active); in [5], -90% (active); in [6], -91.8% (active). The growth in test [7] was -100% (active); in test [8], -73.2% (active); in test [9], -99.5% (active); in [10] it was -91.5% (active).

`Fc1cccc(CNc2c3ccccc3nc3ccccc23)c1`: the growth in test [1] was 22.9%; in [2] it was 14.3%; in test [3], 63%; in test [4] it was 35.9%; in test [5], 35.2%; in [6], 49%. Further, the growth in [7] was 60.5%; in test [8], 50.3%; in test [9], 12.3%; in test [10], 78.5%.

In the case of `CCN(CC)CCCC(Cc1ccccc1)Nc1c2ccc(Cl)cc2nc2ccc(OC)cc12` (stereo not given), the growth in test [1] is 2.58% (active); in [2], 16.3%; in test [3] it was 10.6%; in test [4], 34.7%; in test [5], 9.64% (active); in test [6], 44.8%. The growth in test [7] is -93.6% (active); in test [8], -61.2% (active); in test [9], -67.8% (active); in test [10], -79.3% (active).

As to `CN(C)CCCn1c2c(c3cnccc3c1=O)C(=O)c1ccccc1-2`, the growth in test [1] was -3.54% (active); in test [2], -2.38% (active); in [3], 10.6%; in test [4], 1.02% (active); in test [5], 0.151% (active); in test [6] it was -5.36% (active). In addition, the growth in test [7] was -75.8% (active); in [8], -64.6% (active); in [9], -44.9% (active); in [10], -28.1% (active).

As for `O=C1C=CC2(O)OC/C(=C\c3ccccc3)C(O)=C2C1=O` (stereo not given), the growth in test [1] was -6.43% (active); in test [2], 17.8%; in test [3] it was 38.8%; in [4], 27.6%; in test [5], -35.2% (active); in [6], 0.717% (active). The growth in test [7] is 31.3%; in test [8], -64.1% (active); in test [9] it was -82.8% (active); in [10], 51.9%.

Regarding `O=C(/C=C/c1ccccc1)c1cccc2ccccc12`, the growth in test [1] is 26.5%; in [2], 3.24% (active); in [3], 17.4%; in [4] it was 56.7%; in test [5] it was 29.6%; in test [6], 45.2%. The growth was 59.2% in test [7], 36.1% in test [8], 57.8% in [9] and 68.3% in test [10].

For `CC1(C)CC(=O)C2=C(C1)C(c1ccc(Cl)cc1)n1ncc(C#N)c1N2` (stereo not given), the growth was 105% in test [1]; 106% in test [2]; 75.6% in [3]; 96.5% in test [4]; 97.8% in [5]; 90.4% in test [6]. In addition, the growth was 95.4% in test [7], 89.8% in test [8], 107% in test [9] and 112% in [10].

Turning to `CCN(CC)CCOc1ccc2ccc(=O)oc2c1`, the growth is 104% in test [1]; 102% in test [2]; 107% in test [3]; 98.5% in test [4]; 101% in test [5]; 21.3% in test [6]. The growth in test [7] is 102%; in [8] it was 94.8%; in test [9], 101%; in test [10], 99.6%.

As for `CNC(=O)c1cc(Oc2ccc3c(c2)sc2nc(-c4cc(C(F)(F)F)cc(C(F)(F)F)c4)cn23)ccn1`, the growth in test [1] is 70.9%; in [2] it was 38.7%; in [3], 23.3%; in test [4], 62.8%; in test [5], 38.6%; in test [6], 45.4%. The growth in [7] was 33%; in test [8] it was 53.3%; in [9], 50.1%; in test [10] it was 79.3%.

With `CCCCO[C@@H]1C=C2[C@H]3CC(C)(C)C(=O)C[C@]3(C(=O)O[C@@H]3O[C@H](CO[C@@H]4O[C@H](CO)[C@@H](OC5OC(C)C(O)C(O)C5O)[C@H](O)[C@H]4O)[C@@H](O)[C@H](O)[C@H]3O)CC[C@@]2(C)[C@]2(C)CC[C@H]3C(C)(C)C(=O)CC[C@]3(C)[C@@H]12` (stereo not given in full), the growth in test [1] is 54.5%; in test [2], 43.2%; in test [3], 31.3%; in [4], 88%; in test [5], 56.4%; in [6], 85.2%. The growth in test [7] is 63.9%; in [8], 81.4%; in test [9], 76.9%; in test [10], 41.5%.

Values taken from PubChem BioAssay (NCI).
